High-throughput results deposited in PubChem BioAssay by several laboratories.
Calb biofilm kill – clotrimazole potentiators killing Candida biofilms, primary screen, with clotrimazole, Alamar Blue; C. albicans biofilm + clotrimazole; inhibition, % at 6 µM; actives 0.14% (n = 85,000); AID 834, 2007;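 active = inhibition above 20%; inactive = inhibition below 20%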;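 also: preformed 24 hr biofilms exposed to compound for 48 hr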
Smad3 inh – Smad3/FoxH1 peptide binding inhibitors, primary screen, biochemical, TR-FRET. Mothers against decapentaplegic homolog 3 (Homo sapiens), P84022. TR-FRET Smad3/Dy647-FoxH1 peptide binding, europium anti-His. inhibition, % at 25 µM. actives 0.29% (n = 88,000);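 active = compounds that reduce the energy-transfer binding signal between the protein and its labelled peptide by more than half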
ERb SRC1 inh – inhibitors of ERβ-SRC1 coactivator interaction, primary screen, biochemical, TR-FRET, ERβ LBD, SRC-1 peptide; TR-FRET ER-beta LBD / SRC1-Cy5 peptide binding; receptor agonist-loaded with 1 µM estradiol; inhibition, % at 25.6 µM; actives 1.3% (n = 86,000); AID 633, 2007;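 active = compounds whose percent inhibition of the receptor-coactivator binding signal exceeds about 50% in the single-dose screen, limit read from the data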
Target sequence (Q92731 whole entry, looked up, the tested form may be a part): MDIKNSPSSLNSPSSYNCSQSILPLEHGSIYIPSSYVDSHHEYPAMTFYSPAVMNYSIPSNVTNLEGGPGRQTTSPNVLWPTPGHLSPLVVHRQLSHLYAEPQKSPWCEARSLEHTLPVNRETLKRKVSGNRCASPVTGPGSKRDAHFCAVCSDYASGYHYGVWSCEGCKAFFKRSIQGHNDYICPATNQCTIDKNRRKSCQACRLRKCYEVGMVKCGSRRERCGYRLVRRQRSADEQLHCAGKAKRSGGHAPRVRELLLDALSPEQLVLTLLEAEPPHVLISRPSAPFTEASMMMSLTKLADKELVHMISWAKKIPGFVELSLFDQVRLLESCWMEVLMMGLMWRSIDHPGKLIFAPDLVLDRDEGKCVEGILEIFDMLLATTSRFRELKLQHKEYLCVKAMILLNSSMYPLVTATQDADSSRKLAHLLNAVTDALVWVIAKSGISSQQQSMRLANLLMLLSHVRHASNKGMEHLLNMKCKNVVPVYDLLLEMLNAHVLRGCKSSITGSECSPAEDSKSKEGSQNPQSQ
ERa SRC1 pot – enhancers of ERα–SRC-1 coactivator binding, primary screen, biochemical, TR-FRET, ERα LBD, low estradiol; actives 1.3% (n = 86,000); TR-FRET ERalpha-LBD/SRC-Cy5 coactivator binding, 2 h; 100 = basal binding, no effect; coactivator binding (% of control), % at 25.6 µM; in the data active = activity above about 200%;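 also: binding measured in presence of low estradiol as agonist stimulus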
ERa SRC1 inh – ERα–SRC-1 coactivator interaction inhibitors, primary screen, biochemical, TR-FRET, ERα LBD, estradiol-bound; inhibition, % at 25.6 µM; TR-FRET ER-alpha LBD / SRC-1 peptide; Estrogen receptor (Homo sapiens), P03372; actives 1.7% (n = 86,000); in the data active = inhibition above about 50%
MT1-MMP txn act – MT1-MMP promoter reporter activation – cell-based, luciferase luminescence, primary screen | activation factor at 10 µM | HT1080 MT1-MMP promoter luciferase reporter, overnight; hits give high values | AID 750, 2007 | actives 0.16% (n = 86,000);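 active = activation factor of at least 2 for MT1-MMP transcription at 10 µM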
Each line names hits and unclear results; the compound was inactive in the other large screens; [ ] = dose if it differs, or a comment. A selection: hits, their analogues and other compounds. The true share with any hit is near 3.8%.

COc1ccc2c(c1)n([O-])c1c([n+]2=O)CCC1	ERb SRC1 inh 51
CCOc1cccc(N(C(=O)Cc2cccs2)C(C(=O)NC2CCCCC2)c2cccn2C)c1 (configuration not stated)	none
Cc1cc(C(=O)OCC(=O)c2ccc(Br)s2)no1	ERa SRC1 inh 58
CCN(CC)C(=O)C1CC(=O)N(c2ccc(F)c(Cl)c2)C1 (configuration not stated)	ERb SRC1 inh 67[fluorescence artefact?]
O=C(Oc1ccc2ccccc2c1)c1ccco1	none
CC1=CC(=C2C(=O)c3ccccc3C2=O)C=C(C)O1	ERa SRC1 pot 884[fluorescence artefact?]
O=C(NCc1ccco1)c1cccn2c(=O)c3cc4ccccc4cc3nc12	ERa SRC1 inh 61[fluorescence artefact?]
CC(C)(C)c1ccc(-c2nnc3sc(-c4ccccn4)nn23)cc1	ERa SRC1 pot 262
CCCNC(=O)Cn1c(=O)oc2ccccc21	none
CC(C)(N=NC(C)(C)C(=N)N)C(=N)N	none (no result: Calb biofilm kill, ERb SRC1 inh, ERa SRC1 pot, ERa SRC1 inh, MT1-MMP txn act)
O=C(Nc1cccc2ccccc12)c1cn(-c2ccccc2)nc1-c1cccs1	ERa SRC1 pot 203[fluorescence artefact?]
COc1ccc(NC(=O)c2ccco2)cc1N	ERb SRC1 inh 61, ERa SRC1 inh 55
CC1(C)CCCC2=C1CC1C(=O)N(O)C(=O)C1C2 (configuration not stated)	ERb SRC1 inh 89
Cc1cc2oc(C(=O)N(Cc3ccccc3)C3CCS(=O)(=O)C3)cc(=O)c2cc1Cl (configuration not stated)	none
N#Cc1c2n(c(=S)n(-c3ccccn3)c1=O)CCCCC2	ERb SRC1 inh 52[fluorescence artefact?]
CC1CCN(S(=O)(=O)c2ccc(NC(=O)Cn3nnc(-c4ccccc4F)n3)cc2)CC1	ERb SRC1 inh 62[fluorescence artefact?], ERa SRC1 inh 86[fluorescence artefact?]
CCn1cc(C(=O)Nc2ccccc2C(=O)OC)c(=O)c2ccc(C)nc21	none
O=C1c2oc3ccccc3c(=O)c2C(c2ccc(Br)cc2)N1c1ncccn1 (configuration not stated)	ERa SRC1 pot 316
COc1ccccc1NC(=O)Oc1ccc(NC(=O)c2ccco2)cc1	ERb SRC1 inh 66[fluorescence artefact?], ERa SRC1 inh 60[fluorescence artefact?]
COc1cc(C(c2sc3nc(C)nn3c2O)N2CCOCC2)cc(OC)c1OC (configuration not stated)	none (no result: Calb biofilm kill, Smad3 inh, ERb SRC1 inh, ERa SRC1 pot, ERa SRC1 inh)
C=C(C)Cn1c(C(C)NC(=O)CCC)nc2ccccc21 (configuration not stated)	none
CCN(C(=O)COc1cc(=O)n(C)c2ccccc12)c1cccc(Cl)c1	none
COc1cc(C(=O)Nc2sc3c(c2C(=O)NCc2ccco2)CCCC3)cc(OC)c1OC	none
OCCNc1ncnc2nc[nH]c12	none (no result: Calb biofilm kill, ERb SRC1 inh, ERa SRC1 pot, ERa SRC1 inh, MT1-MMP txn act)
Cc1ccccc1C(=O)Nc1cccc(NC(=O)c2ccc(-c3ccc(Br)cc3)o2)c1	ERa SRC1 inh 79[fluorescence artefact?]
COc1cccc(O[C@@H]2O[C@@H]3COC(C)(C)O[C@H]3[C@H](O)[C@H]2NC(C)=O)c1	none
CCCCN(C(=O)NC(=O)Nc1ccccc1OC)S(C)(=O)=O	none
Cc1ccc(S(=O)(=O)N2CCC(C(=O)O)(c3ccccc3)CC2)cc1	none (no result: Calb biofilm kill, ERb SRC1 inh, ERa SRC1 pot, ERa SRC1 inh, MT1-MMP txn act)
NS(=O)(=O)c1ccc(N=Nc2c[nH]c(=O)c(O)c2)cc1	Smad3 inh 78 (no result: Calb biofilm kill, ERb SRC1 inh, ERa SRC1 pot, ERa SRC1 inh, MT1-MMP txn act)
Cc1ccc(-c2n[nH]c(=S)n2C)cc1	none
O=C(O)C[C@H](S)C(=O)O	none (no result: Calb biofilm kill, ERb SRC1 inh, ERa SRC1 pot, ERa SRC1 inh, MT1-MMP txn act)
CCCCn1c(SCC(=O)Nc2cc(C)on2)nc2ccccc2c1=O	none
CC(C)CCn1cnc2c([nH]c3cccc(Cl)c32)c1=O	ERa SRC1 pot 596[fluorescence artefact?]
Cc1cc(C)c2nc(SCC(=O)Nc3ccccc3N3CCOCC3)c(C#N)cc2c1	ERa SRC1 pot 353[fluorescence artefact?]
CCOC(=O)c1c2c(c(=S)n(-c3ccccc3)c1N)CCC2	none
COc1cc(C(c2sc3nc(C)nn3c2O)N2CCN(c3ccccc3)CC2)cc(OC)c1OC (configuration not stated)	ERa SRC1 inh 83[fluorescence artefact?]
